Test results published in article PMC7819943, “Rice protein-binding microarrays: a tool to detect cis-acting elements near promoter regions in rice”.
Whole data set: some 39,000 sequences, median “fluorescence intensity (a.u.)” near 4,300, cut for the highest 2% near 39,000. The sample as a whole holds a higher share of the highest values than the screen did.

Target: T1, OsSMF1 (Oryza sativa, UniProt Q6ZLB0 1-436)
T1 sequence: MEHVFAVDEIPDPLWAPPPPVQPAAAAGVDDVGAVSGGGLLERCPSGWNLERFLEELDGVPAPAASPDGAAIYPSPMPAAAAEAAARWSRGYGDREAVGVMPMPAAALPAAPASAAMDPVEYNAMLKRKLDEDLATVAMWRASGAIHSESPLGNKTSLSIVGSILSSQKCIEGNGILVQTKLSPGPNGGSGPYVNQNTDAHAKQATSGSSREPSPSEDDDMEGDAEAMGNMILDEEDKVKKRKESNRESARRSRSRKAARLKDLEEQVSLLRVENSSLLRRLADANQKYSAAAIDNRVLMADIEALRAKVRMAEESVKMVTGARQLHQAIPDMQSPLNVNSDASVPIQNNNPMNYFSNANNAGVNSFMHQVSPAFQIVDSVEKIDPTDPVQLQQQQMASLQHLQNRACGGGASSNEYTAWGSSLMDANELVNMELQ
Assay: protein-binding microarray (RPBM); PBS, 2% BSA, 51.3 ng/ul salmon testes DNA, 50 uM zinc acetate, 200 nM TF, 25 C, 1 h; high values mean tight binding
Details: protein: recombinant; tags: N-terminal polyhistidine and DsRed monomer fusion (pET32a); chain copies: 2; label: CyDye5-dUTP incorporated in the synthesized complementary strand; 3' TTTTT single-stranded linker to array surface; dsDNA, one strand shown
Outline: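 Transcription factors were each fused at the N-terminus to a polyhistidine tag plus DsRed and expressed in E. coli BL21-CodonPlus before Ni–NTA purification. Binding to a double-stranded custom Agilent array was carried out with 200 nM protein at 25 °C for 1 h in PBS, 2% BSA, salmon testes DNA and 50 µM zinc acetate. The binding signal is per-feature fluorescence intensity, in arbitrary units, on an Axon 4000B scanner.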

Sequence	binding signal
CGTCTCATTCTCTCTCCACATTTCCTTTTGATCCCTTCTCCGGAGTCACCTAGTGCAG	24300 fluorescence intensity (a.u.)
TCAAGTCATGAATTCTCCTATTTCAAGTCACTTCAGAAGTCGGAGTCACCTAGTGCAG	3330 fluorescence intensity (a.u.)
TTCGTCATAGTGTGGAACGACACATCATGAAGATTAGAGACGGAGTCACCTAGTGCAG	3630 fluorescence intensity (a.u.)
CGGGAGGGGAGGGGAATGGATGTGGGGAGGAGAGAGACTGCGGAGTCACCTAGTGCAG	4600 fluorescence intensity (a.u.)
CGTAGAGGAATAACAATGGAACGTCATCCCTCTCTGTTCGCGGAGTCACCTAGTGCAG	4120 fluorescence intensity (a.u.)
CGGCCCAGCAGGCGAGCGTGACGTGGACCGGTCGTTTCGCCGGAGTCACCTAGTGCAG	5650 fluorescence intensity (a.u.)
CGAGAGCGAACGGCCGTCTGCCACGTCACTTTCGCCACCCCGGAGTCACCTAGTGCAG	41900 fluorescence intensity (a.u.)
TGAAAATGGTGTTGGCATCATAAAATATTTAACCAACCCCCGGAGTCACCTAGTGCAG	3150 fluorescence intensity (a.u.)
ATAAATACCGCGATAACCTCCTTAAATTCAAATAAATTTACGGAGTCACCTAGTGCAG	54800 fluorescence intensity (a.u.)
GCTCGCCGGCCTCACCCTCAATACATGGTGATTCATCCGGCGGAGTCACCTAGTGCAG	3660 fluorescence intensity (a.u.)
GTTGACGGGGTTTGTGAGGTGTGGCGGTGACTTGGAAAGACGGAGTCACCTAGTGCAG	3540 fluorescence intensity (a.u.)
TATAGTGGCAACGCATGCTGACGTTACGGTGTACCGCCGTCGGAGTCACCTAGTGCAG	5900 fluorescence intensity (a.u.)
AAGTCCGATTCGTGAGTCACAGATGTTGACTCGCCGAAAACGGAGTCACCTAGTGCAG	5350 fluorescence intensity (a.u.)
ATTGTACACAACAAATTGAAATTTTCAATTCAACTTTTAACGGAGTCACCTAGTGCAG	43200 fluorescence intensity (a.u.)
ATCTTAAATACTACTAGAAATTAACGGAGACTAAGGCTTGCGGAGTCACCTAGTGCAG	26500 fluorescence intensity (a.u.)
TTGATTGAAATTGGAGATGATGTGACTGAAAAGTTGTGTGCGGAGTCACCTAGTGCAG	4220 fluorescence intensity (a.u.)
CTAGCCACTGAAGCATGGGTCATGATACAGCAGTTAATATCGGAGTCACCTAGTGCAG	3440 fluorescence intensity (a.u.)
AGAGGTTCAAACTGTATATGTTCTAGACCATTCACAAGCTCGGAGTCACCTAGTGCAG	64100 fluorescence intensity (a.u.)
TTGTTGAACTATAGGGTAGATGTGATATGTAAGAATTGCCCGGAGTCACCTAGTGCAG	3280 fluorescence intensity (a.u.)
GCCGCGCCGTCCTGTGTGTGCGTGGCGCCAATGCATGCTACGGAGTCACCTAGTGCAG	3590 fluorescence intensity (a.u.)
GGCAACCGCCCTTAAGGTGTGAGACAGCACGACAACGCCCCGGAGTCACCTAGTGCAG	3690 fluorescence intensity (a.u.)
AGCGGACGCGCGGTATGGTCGATGGATGATGACACACGGTCGGAGTCACCTAGTGCAG	5210 fluorescence intensity (a.u.)

Sequence	binding signal
TCTCTCTTCACGGGAGGGCAGTGTGGTTTTGGTCGGATTCCGGAGTCACCTAGTGCAG	3530 fluorescence intensity (a.u.)
TTCTTCCTATATAAGCACAACACACGTCCTTACTTGTGTGCGGAGTCACCTAGTGCAG	5410 fluorescence intensity (a.u.)
ACCGATGCCATCATCCACGTCATCGTCCACGTGTCACCCACGGAGTCACCTAGTGCAG	45100 fluorescence intensity (a.u.)
AACTAATGAATAGTGTGACGTATTGCCGAAATTTCTCAACCGGAGTCACCTAGTGCAG	7380 fluorescence intensity (a.u.)
AGCACACATACTAGTACTATATGACAAGTCCACGGAGAGCCGGAGTCACCTAGTGCAG	3760 fluorescence intensity (a.u.)
ATTAACAATTCAATGGTTCTTGATGTGTTCTACTTAACCTCGGAGTCACCTAGTGCAG	3260 fluorescence intensity (a.u.)
TCATTGGTATCTCAATGACATGTAGGACCTACATGAGTCACGGAGTCACCTAGTGCAG	8190 fluorescence intensity (a.u.)
TTAGTTGTTCTTGTTCTCTTGGTTGGGACGTGGAGAGTTGCGGAGTCACCTAGTGCAG	3440 fluorescence intensity (a.u.)
GCAGAGTTCAGAATTTGTTCAGTTTAGGTGCTTCTGTAATCGGAGTCACCTAGTGCAG	55600 fluorescence intensity (a.u.)
GCCGCCCGCGCGCGACCGCGTGACGTCGCAGCCGCACCGACGGAGTCACCTAGTGCAG	6080 fluorescence intensity (a.u.)
TCATCTGGTACAAAATATATAGGACATCAATCATGGGGAACGGAGTCACCTAGTGCAG	26200 fluorescence intensity (a.u.)
ATAACGGTGCTAATCTACTGGTGACTGTGCCTGGTGGTGGCGGAGTCACCTAGTGCAG	4380 fluorescence intensity (a.u.)
GCCCTCCCTGTCATCCCCGTCACCCATCCTGCCTGCTTTTCGGAGTCACCTAGTGCAG	8530 fluorescence intensity (a.u.)
ATAATATAAAACGGATGGATCACATGCTATGAACCTATGACGGAGTCACCTAGTGCAG	51200 fluorescence intensity (a.u.)
CATAAATGAGATCCAGTGACGGCATGAGCATGTCCCAATTCGGAGTCACCTAGTGCAG	24900 fluorescence intensity (a.u.)
GGCGGCCACGGGCTCCGGCGGAGGGCGGCGTGGTGGCGGCCGGAGTCACCTAGTGCAG	14400 fluorescence intensity (a.u.)
TCTGGACCACATAAACGAGAGAGAGAGAGAAGTCCAAGCCCGGAGTCACCTAGTGCAG	47900 fluorescence intensity (a.u.)
GCGAGCTGTGCCGTTCTTGATCACCGAGGCGATGGCGGCGCGGAGTCACCTAGTGCAG	39200 fluorescence intensity (a.u.)
CACATTGAGTCAGCTGCCACGTCGGATAAAACCGGAGTCACGGAGTCACCTAGTGCAG	15000 fluorescence intensity (a.u.)
ACCTCCTCCACCTCCATGGCTCACCACCACGTACAGCAAACGGAGTCACCTAGTGCAG	3360 fluorescence intensity (a.u.)
GATCTCCTTTACACGTGATGTTGACGTGGCGTTTAGGTGGCGGAGTCACCTAGTGCAG	26500 fluorescence intensity (a.u.)
TTGCAAACACAGGAATTACCGTTTGATTGAACCACAGGAACGGAGTCACCTAGTGCAG	12300 fluorescence intensity (a.u.)
